# Compounds with a hit are over-represented: about 12% of the library has one in this group of screens.
# HP1b binding inh: HTS for Inhibitors of HP1-beta Chromodomain Interactions with Methylated Histone Tails | AID 540317, 2011 | 390,000 tested, 0.56% active | Chromobox protein homolog 1 (Homo sapiens), P83916 | AlphaScreen HP1-beta / biotin-H3K9me3 peptide binding | Potency, µM (highest dose often 114 µM), inactives show at the highest dose activity change, negative = inhibition, actives largely listed as inhibitors; note: nearly all actives have a fitted effect of over 70% in size
#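 AlphaScreen: HP1-beta (50 nM) preformed 30 min with biotin-H3(1-18)K9me3 peptide (50 nM) in PBS pH 7.4, 0.01% Tween-20. Compound added for 30 min at RT, then streptavidin donor/nickel chelate acceptor beads (10 ug/mL) for 30 min.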
# L3MBTL1 inh: qHTS Assay for the Inhibitors of L3MBTL1. Lethal(3)malignant brain tumor-like protein 1 (Homo sapiens), Q9Y468. AlphaScreen L3MBTL1–H3K9me1 peptide binding. Potency, µM (highest dose often 57.1 µM), without a hit: top-dose activity, negative = inhibition, usual class: inhibitors. 230,000 tested, 0.66% active. AID 485360, 2010; note: % is set by controls: 0 for no effect and ±100 for the full control effect; nearly all actives have a fitted effect of over 60% in size
#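 Read-out is AlphaScreen signal from streptavidin donor and nickel chelate acceptor beads (10 ug/mL final each) bridging L3MBTL1 (50 nM) and biotinylated K9-monomethylated H3(1-15) peptide (75 nM), after 30 min compound exposure at room temperature.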
# G9a inh: qHTS Assay for Inhibitors of Histone Lysine Methyltransferase G9a; Histone-lysine N-methyltransferase EHMT2 (Homo sapiens), Q96KQ7; G9a H3K9 monomethylation, AlphaScreen, 2 h; Potency, µM (highest dose often 102 µM), for the others: at the highest dose activity, negative = inhibition, hits mostly inhibitors; 350,000 tested, 8.8% active; AID 504332, 2011; note: % is set by controls: 0 for no effect and ±100 for the full control effect; nearly all actives have a fitted effect of over 75% in size
#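 AlphaScreen detection with an anti-monomethyl H3K9 antibody quantified product after a 2 h room-temperature reaction containing 500 nM biotinylated H3K9 peptide, 20 µM SAM and 20 nM enzyme, which had been preincubated 15 min with compound.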
# JMJD2A Tudor inh: qHTS Assay for Inhibitors of JMJD2A-Tudor Domain. AlphaScreen JMJD2A-Tudor / H3K4me3 peptide binding. Potency, µM (titrated, usually from 114 µM), without a hit: at the top dose activity change, negative = inhibition, hits mostly inhibitors. 390,000 tested, 4.4% active; note: % is set by controls: 0 for no effect and ±100 for the full control effect; nearly all actives have a fitted effect of over 50% in size
# Target sequence (O75164 whole entry, looked up, the tested form may be a part): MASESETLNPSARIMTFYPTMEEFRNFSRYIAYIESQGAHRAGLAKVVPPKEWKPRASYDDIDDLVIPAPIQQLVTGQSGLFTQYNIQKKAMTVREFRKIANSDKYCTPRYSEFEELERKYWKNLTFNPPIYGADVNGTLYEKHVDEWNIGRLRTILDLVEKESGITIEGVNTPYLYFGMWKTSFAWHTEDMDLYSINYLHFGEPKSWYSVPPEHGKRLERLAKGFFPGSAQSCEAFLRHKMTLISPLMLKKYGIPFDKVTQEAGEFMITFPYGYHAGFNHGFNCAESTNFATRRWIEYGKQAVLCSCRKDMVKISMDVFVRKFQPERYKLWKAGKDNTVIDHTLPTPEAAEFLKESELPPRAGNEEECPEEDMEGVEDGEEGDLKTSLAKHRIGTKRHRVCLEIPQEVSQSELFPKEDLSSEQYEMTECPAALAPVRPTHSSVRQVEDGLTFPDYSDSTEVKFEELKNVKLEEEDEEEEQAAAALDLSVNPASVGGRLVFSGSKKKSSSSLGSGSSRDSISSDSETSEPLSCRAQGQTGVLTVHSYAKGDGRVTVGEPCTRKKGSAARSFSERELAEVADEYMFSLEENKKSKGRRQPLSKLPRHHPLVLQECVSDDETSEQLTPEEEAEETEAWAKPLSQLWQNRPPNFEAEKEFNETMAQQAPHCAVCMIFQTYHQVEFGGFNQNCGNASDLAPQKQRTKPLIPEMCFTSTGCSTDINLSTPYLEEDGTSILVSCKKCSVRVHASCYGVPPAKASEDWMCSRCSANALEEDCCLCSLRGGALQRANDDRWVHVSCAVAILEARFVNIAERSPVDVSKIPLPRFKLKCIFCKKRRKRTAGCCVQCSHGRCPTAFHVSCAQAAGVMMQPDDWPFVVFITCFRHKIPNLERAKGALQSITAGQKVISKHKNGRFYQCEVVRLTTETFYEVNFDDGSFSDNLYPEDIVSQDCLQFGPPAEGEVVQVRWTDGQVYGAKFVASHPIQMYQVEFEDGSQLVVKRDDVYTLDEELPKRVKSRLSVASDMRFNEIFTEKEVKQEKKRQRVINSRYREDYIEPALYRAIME
# Sfp inh: qHTS Assay for Inhibitors of Bacillus subtilis Sfp phosphopantetheinyl transferase (PPTase); 310,000 tested, 3.5% active; AID 1490, 2009; Biochemical Sfp PPTase activity, qHTS; 4'-phosphopantetheinyl transferase ffp (Bacillus subtilis), Q9F4F7; Potency, µM, inactives show largest response in the series, negative = inhibition, hits mostly inhibitors;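 note: the enzyme is Sfp with the accession as filed and its product quenches rhodamine fluorescence; 0% = enzyme reaction without inhibitor and -100% = no enzyme wells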
#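 Sfp 15 nM + cpd, 15 min RT; start w/ rhodamine-CoA 5 uM, BHQ-2-YbbR 12.5 uM (final); 50 mM Hepes pH 7.6, 10 mM MgCl2, 0.01% NP-40, 0.01% BSA; read 525/598 nm at 0 and 30 min.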
# BAZ2B inh: qHTS Assay for Inhibitors of BAZ2B; Bromodomain adjacent to zinc finger domain protein 2B (Homo sapiens), Q9UIF8; AlphaScreen BAZ2B-H3K14Ac peptide displacement; Potency, µM (series often up to 114 µM), without a hit: at the top dose activity change, negative = inhibition, usual class: inhibitors; 360,000 tested, 4.4% active; AID 504333, 2011; note: % is set by controls: 0 for no effect and ±100 for the full control effect; nearly all actives have a fitted effect of over 60% in size
#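 BAZ2B (50 nM) with biotin-H3(5-23)K14Ac peptide (50 nM) in PBS pH 7.4, 0.01% Tween-20, preformed 30 min, then compound 30 min at room temperature; top concentration 110uM. AlphaScreen streptavidin donor/nickel chelate acceptor beads (10 ug/mL final), 20 min dark, signal read.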
# * hit, by the source's call; ? = inconclusive; . = not tested or not shown; ! = not active in a repeat; [ ] = another dose, or the depositor's remark. Calls come from the whole dose curve; as a rule, active = well fitted curve in the direction sought with a large enough effect; inconclusive = small, poorly fitted or top-dose-only effect, or another doubt; inactive = no such curve, though single readings can be large; an effect the other way counts as inactive or inconclusive. Potency is the fitted concentration of half-maximal effect.
SMILES,HP1b binding inh,L3MBTL1 inh,G9a inh,JMJD2A Tudor inh,Sfp inh,BAZ2B inh
CCc1cccc(CC)c1NC(=O)CCS(=O)(=O)c1ccc(Br)s1,-7%,.,22µM*,-31%,.,-38%
CC(C)CSc1ccc(S(=O)(=O)NCC(=O)O)cc1[N+](=O)[O-],27%,23%,50µM*,-26%,8%,-28%
NC(=O)c1ccc(SCC(=O)OCC(=O)N2CCCC2=O)c([N+](=O)[O-])c1,14%,-3%,50µM*,-10%,.,5%
COc1ccc(C(=O)c2sc3nc(-c4ccccc4)ccc3c2N)cc1OC,35%,11%,?,-35%,-3%,-24%
COc1ccc(-c2ncccc2O)cc1,13%,.,1%,-4%,7%,-1%
CN(N)C(=S)Nc1ccc(Cl)cc1,36%,7%,16µM*,1%,-10%,-31%
CCOc1ccccc1NC1c2ccccc2C(=O)N1Cc1ccco1 (centres undefined),-8%,.,45µM*,?,-7%,?
O=C(c1ccc(OCCCc2cnc[nH]2)cc1)C1CC1,.,.,18%[59 µM],.,3%,.
O=C(CSc1ccc(-c2ccco2)nn1)Nc1ccccc1F,27%,.,40µM*,-5%,32µM*,-16%
COc1ccc(C2CC(c3ccc(C)o3)=NN2C(C)=O)cc1 (centres undefined),-3%,4%,?,-12%,-3%,-8%
Cn1c(=O)c(-c2ccc(Cl)cc2)nc2cnc(N3CCNCC3)nc21,.,.,4%[0.501 µM],.,-4%,.
Cc1cc(Nc2cccc(O)c2)c2cccc(Br)c2n1,37%,.,4%[59 µM],-4%,.,-18%
N#Cc1c(-c2ccco2)c2c([nH]c1=S)CCCC2,-22%,?,?,28µM*,4.5µM*,1%
CC1CCCC(N2CCN(C(=O)c3ccccc3F)CC2)C1 (centres undefined),40%,3%,-5%,-5%,10%,-2%
COc1cccc(C2NC(CCSC)(C(=O)O)C3C(=O)N(C(C)C)C(=O)C23)c1O (centres undefined),62%,.,?,-18%,?,40µM*
Fc1ccc(CN2CCSCC2)cc1Br,?,2%,8.9µM*,3.2µM*,-17%,50µM*
Cc1ccc2c(CC(=O)N(Cc3ccc(N(C)C)cc3)Cc3ccco3)coc2c1C,?,.,8.9µM*,13µM*,.,8.9µM*
O=C1ON=C(c2ccc([N+](=O)[O-])cc2)/C1=C/c1ccccc1O,32%,.,79µM*,-13%,40µM*,-24%
CC1CN(S(=O)(=O)c2cccc(-c3csc(-c4ccccc4)n3)c2)CC(C)O1 (centres undefined),-5%,.,18µM*,-1%,-6%,0%
Cc1c(Cl)c([N+](=O)[O-])nn1CC(=O)N1CCN(C23CC4CC(CC(C4)C2)C3)CC1,-5%,.,45µM*,-21%,-28%,-4%
N#CC1=C(N)C2=C(N3CCCCC3)CCCC2C1(C#N)C#N (centres undefined),12%,.,?,-30%,?,50µM*
Cc1cc(=O)[nH]c(SCC(=O)NNC(=O)Cc2ccccc2)n1,17%,20%,36%,-3%,-7%,-38%
COc1ccc(C(=O)NN2C(=O)C3C4C=CC(O4)C3C2=O)cc1 (centres undefined),11%,5%,4.5µM*,-11%,22µM*,0%
CCc1nn2c(=O)cc(NC3CNC3)nc2s1,.,.,.,-16%,.,.
COc1ccc2c(C)c(CCC(=O)NCc3ccccc3Cl)c(=O)oc2c1C,32%,.,4%[59 µM],-16%,.,-2%
SMILES,HP1b binding inh,L3MBTL1 inh,G9a inh,JMJD2A Tudor inh,Sfp inh,BAZ2B inh
COCCn1c(=O)cnc2cnc(N(C)C)nc21,.,.,11%[0.501 µM],.,3%,.
COc1cccc([C@@H]2Oc3ccc(Br)cc3C[C@H]2OC(=O)N[C@H]2CCCc3ccccc32)c1,.,.,.,.,-22%,.
N#Cc1c(/N=C/c2ccccc2)oc(-c2ccccc2)c1-c1ccccc1,-17%,27%,?,-26%,13%,-19%
Oc1ccc(N=Nc2n[nH]c(-c3ccccc3)n2)cc1,-9%,-9%,3.2µM*,?,18%,?
CC(C)(C)OC(=O)NCc1ccc(CNC(=O)c2nc[nH]c2C(=O)N2CCc3ccccc3C2)cc1,45%,-15%,9%[2.33 µM],-23%,.,50µM*
Cc1ccccc1NC(=O)c1oc2c(c1C)-c1nn(Cc3cccc(Cl)c3)cc1CC2,37%,.,2%[59 µM],-8%,.,-1%
O=C1CCCc2c1cc(-c1ccccc1)n2-c1ccccc1,?,-18%,45µM*,40µM*,14%,25µM*
O=[N+]([O-])c1cc(Cl)c(O)c2ncccc12,?,.,25µM*,22µM*,-40%,20µM*
CCOc1ccc(-n2cc(-c3ccccc3)c3c(N4CCN(c5ccccc5OC)CC4)ncnc32)cc1,-29%,.,-9%[59 µM],?,.,?
CCN(CCC(=O)Nc1cc(OC)cc(OC)c1)Cc1ccccc1,30%,6%,45µM*,-11%[57.1 µM],45µM*,10%
CCOc1ccc(-n2cc(-c3ccccc3)c3c(NC4CCCC4)ncnc32)cc1,33%,.,-4%[59 µM],-27%,.,?
Clc1ccccc1Cc1noc(CN2CCSCC2)n1,26%,12%,19%[12.7 µM],1%,4%,-6%
Cc1ccc(C)c(NC(=O)CCCN2C(=O)COc3ccc(C)cc32)c1,13%,.,6%[59 µM],-12%,.,-9%
Oc1ccc(-c2cnns2)c(O)c1,?,2%,7.1µM*,0.79µM*,56µM*,-24%
CCCCn1nnnc1SCC(=O)Nc1ccc(N(C)C)cc1,-16%,.,45µM*,?,-4%,-38%

# Bioassay records (PubChem BioAssay)
